FMDV antiviral = antivirals against foot and mouth disease virus; FMDV antiviral cell-based qHTS; Potency, µM (highest dose often 57.9 µM), most hits filed as inhibitors; 410,000 compounds, 1.2% hits; AID 1159524; calls by dose curve; tested in HEK293T cells; also: read-out not given here; nearly all actives have a fitted effect of over 45% in size
HCV inh = inhibitors of hepatitis C virus infection; Huh7.5.1 HCVcc-Cre infection, luciferase reporter, 44 h; Potency, µM (top dose mostly 41.8 µM), most hits filed as inhibitors; 340,000 compounds, 3.4% hits; AID 651820
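Cells seeded at 1,000/well and cultured 4 h, then compounds added followed by HCVcc-Cre virus (~0.5 moi). After 44 h further culture, luciferase substrate was added, plates held 15 min at room temperature, and luminescence read for 15 sec.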
FBPA Giardia inh = blocks Giardia fructose-bisphosphate aldolase activity; A8B2U2; purified Giardia FBPA; Potency, µM (series often up to 59.6 µM), most hits filed as inhibitors; 290,000 compounds, 0.71% hits; also: nearly all actives have a fitted effect of over 55% in size
Target sequence (A8B2U2 whole entry, looked up): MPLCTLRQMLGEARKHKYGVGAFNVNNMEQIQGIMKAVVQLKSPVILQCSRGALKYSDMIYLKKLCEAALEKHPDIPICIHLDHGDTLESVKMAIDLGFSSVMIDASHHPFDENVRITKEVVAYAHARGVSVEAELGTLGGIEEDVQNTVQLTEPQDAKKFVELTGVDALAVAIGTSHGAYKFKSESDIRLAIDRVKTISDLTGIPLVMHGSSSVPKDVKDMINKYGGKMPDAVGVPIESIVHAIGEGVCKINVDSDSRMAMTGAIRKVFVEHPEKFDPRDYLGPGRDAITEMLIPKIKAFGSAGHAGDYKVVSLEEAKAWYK
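Giardia FBPA (40 nM reagent) was preincubated 10 min at RT with compound (up to 57.5 uM final), then substrate plus GAPDH/TPI/NAD/arsenate coupling system with diaphorase/resazurin was added; resorufin fluorescence (525/598 nm) was read after 20 min.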
HCMV inh = inhibitors of human cytomegalovirus; HFF cells, HCMV-luciferase reporter, 72 h; hits give low values; activity change, negative = inhibition, % at 57.5 µM; 410,000 compounds, 4.5% hits; AID 1259415; in the data active = activity change below about -60%; inconclusive = no clear call, values can overlap the other calls; inactive = above about -39%
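After 16 h attachment at 37C, HFF cells received test compound and HCMV-luciferase (1 PFU/cell); reporter luminescence read 72 h later, data normalized against buffer-only and known inhibitor Salinomycin.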
MARV entry inh = Marburg virus entry inhibition; Marburg virus pseudotyped entry inhibition, cell reporter; Potency, µM (titrated, usually from 37.8 µM), actives largely listed as inhibitors; 300,000 compounds, 1.8% hits; calls by dose curve; tested in HEK293 cells
LASV entry inh = blocks Lassa virus binding to or entry into cells. 300,000 compounds, 1.2% hits. Lassa virus pseudotype entry inhibition, cell reporter. AID 540256. Potency, µM (doses to about 37.9 µM), hits mostly inhibitors; calls by dose curve; tested in HEK293 cells; also: nearly all actives have a fitted effect of over 50% in size
Hits are given with their value; . = inactive; ? = inconclusive; / = no result shown; [ ] = another dose, or the depositor's remark. Most compounds without a hit are left out; they make up all but 8.3% or so of the library. Unless noted, calls follow the shape of the dose curve; as a rule, active = well fitted curve in the direction sought with a large enough effect; inconclusive = small, poorly fitted or top-dose-only effect, or another doubt; inactive = no such curve, though single readings can be large; an effect the other way counts as inactive or inconclusive.

SMILES | FMDV antiviral | HCV inh | FBPA Giardia inh | HCMV inh | MARV entry inh | LASV entry inh
COc1ccc(Cn2c(-c3ccc(Br)cc3)c[n+]3ccccc23)cc1 | . | . | . | -96.6 | / | /
Cc1cccc(N2CCN(c3ccc(C(=O)O)cc3NC(=O)c3cccc(Cl)c3)CC2C)c1 (centres undefined) | . | / | / | . | / | ?
CCC(C(=O)NC1CCCCC1)N(Cc1cccs1)C(=O)CCC(=O)Nc1cc(C)on1 (centres undefined) | . | 11µM | . | . | ? | ?
Cc1ccc(-c2onc(C)c2C)cc1S(=O)(=O)N1CC(C)Oc2ccccc21 (centres undefined) | ? | 13µM | / | ? | / | /
O=C(c1ccc([N+](=O)[O-])s1)N1CCN(c2ccccn2)CC1 | . | ? | . | -61 | . | .
CCc1cc(C(=O)NCCN2Cc3ccccc3OC(c3ccsc3)C2)n(C)n1 (centres undefined) | . | / | / | / | / | /
Cc1ccc(C(=O)NCCc2c[nH]c3ccccc23)c(C)c1 | . | ? | / | . | ? | 11µM
O=C(COc1ccc(Cl)cc1Cl)N/N=C/c1ccc(OC2OC(CO)C(O)C(O)C2O)cc1 (centres undefined) | . | . | . | -79 | / | /
c1ccc(-c2cc3c(Nc4ccc5c(c4)OCCO5)nccc3[nH]2)cc1 | / | / | / | . | / | /
COc1ccccc1-c1oc2ccccc2c1-c1ccc2cc[nH]c2c1 | . | 11.2µM | / | . | / | /
CC(C)(C)c1ccc(N/N=C(\C#N)S(=O)(=O)C(C)(C)C)cc1 | . | ? | . | ? | 10µM | ?
COc1ccc(S(=O)(=O)c2c(Nc3ccc(C)cc3C)sc(C(=O)c3ccc(F)cc3)c2N)cc1 | . | / | / | . | / | .
CCOC(=O)N1CCN(C(=O)COC(=O)c2ccc(N(C)C)cc2)CC1 | . | . | / | . | . | 2.5µM
O=C(NCc1ccco1)c1cc2nc(C3CC3)cc(C(F)(F)F)n2n1 | . | . | . | . | . | 3.5µM
COc1cccc(Cn2c(CNS(=O)(=O)c3ccc4c(c3)CCCC4)nc3cccnc32)c1 | . | / | / | . | / | .
Cc1cc(NC(=O)c2cccc(S(=O)(=O)N3CCCCCC3)c2)n(-c2ccccn2)n1 | . | . | . | . | . | .
NC(=O)c1nnn(Cc2cc(Cl)c(C(=O)c3ccc(Cl)cc3)c(Cl)c2)c1N | ? | / | / | -91 | / | /
CCOC(=O)c1c(NC(=O)c2ccc(S(=O)(=O)N3CCC(C)CC3)cc2)sc2c1CCN(C(C)C)C2 | . | / | / | . | / | .
O=c1[nH]c(=O)n(Cc2ccc(Oc3ccccc3)cc2)cc1Br | / | / | . | . | / | /
c1ccc(-c2cn3nc(-c4ccccc4)sc3n2)cc1 | 10µM | ? | / | / | ? | ?
Cc1ccc(Cn2ccn(Cc3ccccc3F)c(=O)c2=O)cc1 | . | / | / | . | / | .
Cc1nc2ncnn2c(N2CCN(C(c3ccccc3)c3ccccc3)CC2)c1C | . | ? | . | -69.5 | . | ?
COc1cc2nc(SCc3ccc(C(F)(F)F)cc3)n(Cc3cccs3)c(=N)c2cc1OC | . | . | . | . | . | .
Cc1ccc(NC(=O)c2cccc(S(=O)(=O)N3CCN(C)CC3)c2)cc1F | . | 13µM | . | . | ? | .
Cc1ccc(-n2c(=O)c3ccc(C(=O)NCc4ccccc4Cl)cc3n(CC(=O)Nc3cccc(Cl)c3)c2=O)cc1 | . | / | / | . | . | ?
SMILES | FMDV antiviral | HCV inh | FBPA Giardia inh | HCMV inh | MARV entry inh | LASV entry inh
COC(=O)c1cc(C(=O)OC)n2c(C)cc3ccccc3c12 | / | / | / | / | . | /
O=C(NCCC1=CCCCC1)c1ccc2c(c1)N(Cc1ccc(Cl)cc1)C(=O)c1ccccc1S2(=O)=O | . | / | / | . | 11.2µM | ?
COCCN(C(=O)CSc1nnc2cc(C)c3ccccc3n12)c1c(N)n(Cc2ccccc2)c(=O)[nH]c1=O | . | . | . | -94 | ? | ?
S=C(NCCCN1CCOCC1)NN=C1c2ccccc2-c2ccccc21 | ? | / | / | . | / | /
O=C(CCl)NN1C(=O)NC(c2ccccc2)(c2ccccc2)C1=O | ? | ? | . | -88 | ? | ?
COc1ccc(-n2ncc3c2CC(C)(C)CC3NC(=O)c2ccoc2C)cc1 (centres undefined) | . | ? | / | . | ? | .
N#Cc1ccc(C(=O)Nc2ccc3ccccc3c2)cc1 | . | . | . | . | ? | 4µM
COc1ccc2[nH]c(=O)c(CN(Cc3cccs3)S(=O)(=O)c3c(C)ccc4nsnc34)cc2c1 | . | 11µM | . | -103 | ? | 13µM
CC(C)c1nn2c(=O)cc(COC(=O)c3ccc(NC(=O)CCc4ccccc4)cc3)nc2s1 | . | / | / | . | / | .
CCCCNc1nc2c(c(=O)n(Cc3ccc(Cl)cc3)c(=O)n2C)n1C | ? | / | / | . | ? | .
O=C1NC(=O)N(Cc2ccc(F)cc2)C(=O)/C1=C\C=C\c1ccco1 | 28µM | ? | . | -97 | / | /
Cc1cccc(-c2cnc(C)nc2C2CCCN(C(=O)c3cccc(Cn4cccn4)c3)C2)c1 (centres undefined) | . | / | / | / | / | /
OC(c1cc(-c2cccc(Cl)c2)nc2ccccc12)C1CCCCN1 (centres undefined) | ? | ? | / | -98 | 11µM | ?
COc1ccc(CCNC(=O)C2CC(=O)N(c3ccc(C(C)(C)C)cc3)C2)cc1OC (centres undefined) | . | . | . | -93.7 | / | /
O=C(O)C[C@@H]1CCCc2ccccc2[C@H]1O | / | / | / | / | . | /
COc1ccccc1NC(=O)OC[C@@H]1CSCCS(=O)(=O)N1 | / | / | / | . | ? | /
Cc1c(C(=O)NCc2ccc(C(F)(F)F)cc2)sc(=O)n1Cc1ccc(S(=O)(=O)N(C)C)cc1 | ? | / | / | -73 | / | /
C[C@H]1O[C@@H](n2cnc3c(N)ncnc32)C[C@@H]1OP(=O)(O)OP(=O)(O)OP(=O)(O)O | / | / | . | / | / | /
COc1ccc(NC(=O)N2CCC3(CC2)CCN(C(=O)c2cccc(F)c2)CC3)cc1 | . | / | . | / | / | /
CCc1ccccc1NC(=O)CNC(=O)c1cccc(S(=O)(=O)N2CCN(Cc3ccccc3)CC2)c1 | . | 10µM | / | . | ? | .
CN(C)c1ccc(NC(=O)c2cnsn2)cc1 | . | . | . | . | ? | 7.08µM
Cn1c(=O)c2c(ncn2CCOc2cccc(Br)c2)n(C)c1=O | ? | ? | . | -71 | / | /
O=C(CN1CCN(Cc2ccc3c(c2)OCO3)CC1)Nc1cc(S(=O)(=O)N2CCCC2)ccc1Cl | ? | 6.31µM | . | ? | ? | .
Cc1ncc(CO)c(/C=N/NC(=O)c2ccc(Br)cc2)c1O | / | . | . | / | . | ?
Cc1cccc2sc(N(Cc3cccnc3)C(=O)C3CCCCC3)nc12 | . | / | / | . | / | .
SMILES | FMDV antiviral | HCV inh | FBPA Giardia inh | HCMV inh | MARV entry inh | LASV entry inh
COc1ccc(-c2cc(NCc3ccc(C)cc3)n3cnnc3n2)cc1 | ? | / | / | . | ? | ?
Cc1ccc(C)c(N2CCN(C(=O)C3CCN(c4nc(C)cc(C)n4)CC3)CC2)c1 | 18µM | ? | . | . | ? | .
COC(=O)c1ccc(/C=C(\C#N)c2ccccn2)cc1 | . | . | . | . | / | /
O=S(=O)(NCc1ccncc1)c1ccc(Br)s1 | . | ? | . | -61 | ? | .
Cc1c(CCOC(=O)C23CC4CC(CC(C4)C2)C3)sc[n+]1CC#N | ? | . | . | -99 | ? | ?
CO[C@H]1COC(=O)[C@H](C)NC(=O)[C@@H](C)COC(=O)[C@H]2CCCN2C(=O)C/C=C\[C@H]1C | / | / | .[12.9 µM] | / | / | /
COc1ccccc1N(CC(=O)NCCSCc1ccccc1)S(=O)(=O)c1ccccc1 | ? | / | / | -73 | / | /
